SRC1 TRFRET art: counter-screen for PPARgamma SRC-1 recruitment agonists: TR-FRET artefact | hit rate 0.34% among 99,000 | TR-FRET ratio at 8 µM | TR-FRET detection artefact counter-screen, emission ratio; stronger effect = higher value; in the data active means TR-FRET ratio above about 2300
PPARg SRC-2 ag: promotes SRC-2 coactivator recruitment by human PPARgamma; P37231; PPARgamma LBD-SRC-2 recruitment, biochemical; activation, % at 8 µM; hit rate 0.34% among 200,000; AID 1032; in the data active means activation above about 22%;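 further: 0% = vehicle and 100% = reference agonist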
Target sequence (P37231 whole entry, looked up, the tested form may be a part): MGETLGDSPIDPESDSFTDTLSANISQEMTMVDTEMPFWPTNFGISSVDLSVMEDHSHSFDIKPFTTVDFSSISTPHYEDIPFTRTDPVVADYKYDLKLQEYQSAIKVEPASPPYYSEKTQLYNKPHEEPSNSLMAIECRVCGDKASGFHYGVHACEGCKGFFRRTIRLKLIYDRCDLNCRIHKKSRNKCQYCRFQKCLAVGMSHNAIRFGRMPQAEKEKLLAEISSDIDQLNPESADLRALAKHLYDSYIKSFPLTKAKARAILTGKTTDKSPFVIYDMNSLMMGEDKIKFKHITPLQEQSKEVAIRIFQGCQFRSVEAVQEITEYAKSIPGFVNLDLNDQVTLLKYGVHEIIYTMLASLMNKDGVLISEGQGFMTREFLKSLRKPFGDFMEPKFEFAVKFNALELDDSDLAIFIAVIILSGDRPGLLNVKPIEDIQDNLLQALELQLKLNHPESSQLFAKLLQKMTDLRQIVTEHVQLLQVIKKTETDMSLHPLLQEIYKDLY
PPARg SRC1 recr: PPARgamma-driven SRC-1 recruitment agonism | P37231 | PPARgamma-SRC-1 coactivator recruitment biochemical assay | activation, % at 8 µM | hit rate 0.41% among 200,000 | AID 631; in the data active means activation above about 19%;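 further: 0% = DMSO and 100% = reference agonist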
SRC2 TRFRET art: TR-FRET artefact, counter-screen to PPARgamma/SRC-2 agonist assay. AID 1049. hit rate 0.4% among 200,000. TR-FRET ratio at 8 µM. stronger effect = higher value
PPARg SRC3 recr: promotes SRC-3 coactivator recruitment by human PPARgamma; P37231; biochemical PPARgamma/SRC-3 coactivator recruitment assay; activation, % at 8 µM; hit rate 0.26% among 200,000; in the data active means activation above about 23%;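 further: 0% = DMSO and 100% = reference agonist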
SRC3 TRFRET art: counter-screen for PPARgamma SRC-3 recruitment agonists: TR-FRET artefact | PPARgamma/SRC-3 format; stronger effect = higher value | TR-FRET ratio at 8 µM | hit rate 0.39% among 99,000 | AID 1048
PPARg SRC2 conf: human PPARgamma SRC-2 recruitment agonism, confirmation; biochemical SRC-2 recruitment by PPARgamma; hit rate 52% among 790; shares compounds with PPARg SRC3 recr; AID 1297; activation, % at 8 µM; in the data active means activation above about 22%;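 further: 0% = vehicle alone and 100% = reference agonist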
PPARg SRC1 ag: confirmation of agonists of SRC-1 recruitment by human PPARgamma; PPARgamma–SRC-1 coactivator recruitment biochemical assay; hit rate 43% among 790; shares compounds with PPARg SRC3 recr; activation, % at 8 µM; in the data active means activation above about 20%;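 further: 0% = vehicle wells and 100% = reference agonist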
PPARg SRC3 conf: human PPARgamma SRC-3 recruitment agonism, confirmation; shares compounds with PPARg SRC3 recr; activation, % at 8 µM; biochemical PPARgamma-SRC-3 coactivator recruitment, agonist mode; hit rate 29% among 790; in the data active means activation above about 24%;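 further: 0% = vehicle wells and 100% = reference agonist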
Numbers without * were called inactive; . = no result given. Only some compounds are listed: those with a hit (about 0.9% of all), similar ones and a draw of the others. Unless noted, no stated cut-off is given here; in the data, active means TR-FRET ratio above about 2000; inactive means the rest.

SMILES	SRC1 TRFRET art	PPARg SRC-2 ag	PPARg SRC1 recr	SRC2 TRFRET art	PPARg SRC3 recr	SRC3 TRFRET art	PPARg SRC2 conf	PPARg SRC1 ag	PPARg SRC3 conf
CCOc1ccc(N/C=C/C(=O)c2ccc(C)cc2)c([N+](=O)[O-])c1	.	13.2	24.3*	1659	18.5	.	2.7	2.1	-3.9
CN1CCC/C1=C/C=C1\SC(=S)NC1=O	2166	24.3*	14.3	1675	11.3	1794	1.0	3.2	3.2
Cc1cc(NS(=O)(=O)c2ccc(NC(=O)c3ccco3)cc2)no1	.	5.5	21.3*	1513	14.5	.	-0.6	-3.5	-0.3
N#Cc1ccccc1CSc1nc2ncc(Br)cc2[nH]1	1936	15.8	3.7	1754	3.0	1759	.	.	.
COc1cc(-c2nc(-c3ccc(Br)o3)no2)cc(OC)c1OC	.	12.8	10.4	1695	-6.1	.	.	.	.
Fc1ccccc1CSc1ncnc2c1oc1ccccc12	.	18.9	45.6*	2035*	50.8*	.	48.8*	38.0*	32.2*
CC(=O)Nc1nc(Cn2nnc(-c3ccc4c(c3)OCO4)n2)nc(N(C)C)n1	1915	8.9	-0.4	1695	1.0	1681	.	.	.
Cc1cc(C(=O)OCC(=O)c2ccc(Br)s2)no1	.	89.7*	65.0*	2269*	123.1*	.	54.0*	34.2*	39.3*
Cc1cc(NS(=O)(=O)c2ccc(NC(=O)c3cc4cc(Br)ccc4oc3=O)cc2)no1	1856	0.5	6.3	1673	-0.3	1600	.	.	.
N#CC1=C2SCN(Cc3ccccc3)CN2C(=O)CC1c1cccs1 (stereo unspecified)	.	23.4*	13.3	2063*	25.7*	.	22.7*	14.6	15.3
O=C(Nc1ccc2c(c1)OCCO2)c1cc2sccc2n1Cc1ccc(F)cc1	.	14.5	7.4	1828	12.4	.	.	.	.
N#Cc1ccc(-c2ccc3c(c2)OCO3)nc1SCC(=O)OCc1ccccc1	.	10.2	39.6*	1976*	46.1*	.	50.6*	42.6*	25.2*
COc1cc(C(=O)NCc2ccc3c(c2)OCO3)ccc1OCc1c(C)noc1C	.	24.9*	5.2	1774	20.3	.	-0.6	0.2	-1.9
CCOC(=O)c1c(NC(=O)CSc2nnc(-c3c[nH]c4ccccc34)n2CCOC)sc2c1CCCCC2	1650	0.1	-0.9	1477	8.3	1556	.	.	.
O=C(COC(=O)c1ccc(Cl)s1)c1ccc[nH]1	1863	22.4*	11.4	1677	7.5	1421	3.3	2.6	6.6
CC(C)c1[nH]nc2c1C(Cc1ccccc1)C(C#N)=C(N)O2 (stereo unspecified)	.	8.2	19.3*	1603	-7.4	.	7.4	3.5	3.9
Cc1cc(-c2ccc(Cl)cc2)c(C#N)c(N)n1	.	12.2	18.9*	1825	18.6	.	3.1	0.8	0.2
C=CCn1c(=S)[nH]c2scc(-c3cccs3)c2c1=O	3938*	76.1*	68.0*	3332*	42.4*	3585*	77.8*	55.5*	47.5*
O=C(Cc1cccs1)N(CC1CCCO1)C1(C(=O)NC2CCCC2)CCCCC1 (stereo unspecified)	1670	-7.1	-5.8	1588	0.3	1424	.	.	.
COc1ccccc1Nc1nc2ccccc2[nH]1	.	7.9	10.7	1580	26.6*	.	8.5	7.4	4.5
COc1ccc(OC)c2c1C(=O)c1ccccc1C2=O	.	6.8	5.1	1531	-1.5	.	.	.	.
Cn1nc(-c2ccccc2)c(C(=O)Nc2ccc(C(F)(F)F)cc2)c1Cl	.	1.4	5.0	1625	32.2*	.	.	.	.
CC(=O)Nc1ccc(N(C(=O)CNC(=O)c2cccs2)C(C(=O)NC(C)(C)C)c2ccccc2)cc1 (stereo unspecified)	1867	5.7	-2.3	1777	1.2	1743	.	.	.
